The values below come from PubChem BioAssay AID2241 (Broad Institute, 2010).

Out of some 21,000 compounds screened, about 110 (0.52%) were called active. What follows is part of a selection rich in actives, with near analogues and random picks from the rest. Unmarked numbers belong to inactive results.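 Rule for the calls: active = most replicate scores above 10, or exactly half above 10 with mean activity above 10; inconclusive = mean activity below 10 while half the replicates exceed 10; inactive = most replicate scores below 10.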

This assay can be described thus: inducers of caspase activity in MEF A1-2A-BIM cells, primary screen, A1 inhibitor project, cell-based, CaspaseGlo luminescence (AID 2241).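 Note: effector caspase 3 and 7 activity cleaving a DEVD luciferin substrate.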 To be noted: caspase-Glo luminescence, 3 h, active compounds read high, percent of clofoctol signal, DMSO as zero, concentration not given here.
In the case of `Cc1ccc(S(=O)(=O)N(CC(=O)Nc2cccnc2)c2cc(C)cc(C)c2)cc1`, the caspase activation was 0.203%.

Take `COc1cc(SC)ccc1C(=O)N(C)c1ccccc1`: the caspase activation is -0.443%.

Consider `CCC(C)NC(=O)Nc1ccc(C)c(Cl)c1` (configuration not stated), for which the caspase activation is -1.99%.

On to `O=c1c2ccccc2nc(SCc2ccc(F)cc2)n1-c1ccccc1`, for which the caspase activation was -0.926%.

Take `C[C@@H]1CN([C@@H](C)CO)C(=O)c2cc(NC(=O)c3ccncc3)ccc2O[C@H]1CN(C)S(=O)(=O)c1ccc(Cl)cc1`: the caspase activation was -0.107%.

In the case of `COc1cc(OC)cc(C(=O)N2CCN=C2c2ccccc2)c1`, the caspase activation was 0.196%.

As for `Cc1ccc(-c2nn(C(C)(C)C)c3ncnc(N)c23)cc1`, the caspase activation was 11.3% (active).

Regarding `Cn1c(C(=O)NC2CCCC2)cc2oc3ccccc3c21`, the caspase activation is -1.2%.

Take `C=C1C(=O)O[C@@H]2[C@H]3C(CO)=CC(=O)C3=C(C)C[C@H](OC(=O)Cc3ccc(O)cc3)[C@@H]12`: the caspase activation was -0.373%.

`CNC(=O)CSc1nc2ccccc2[nH]1`: the caspase activation is 0.45%.

As to `Cc1cc(C)n(CCc2nc3c4ccccc4n(Cc4ccc(Cl)cc4)c(=O)n3n2)n1`, the caspase activation is -0.449%.

In the case of `c1ccc(-c2nc3ccccc3o2)cc1`, the caspase activation is -5.88%.

`Cc1ccc(S(=O)(=O)Nc2ccc3c(c2)C(=O)N([C@@H](C)CO)C[C@H](C)[C@@H](CN(C)Cc2ccc4c(c2)OCO4)O3)cc1`: the caspase activation was -0.498%.

Take `O=C(CC(=O)c1ccccc1O)c1ccccc1`: the caspase activation is -2.59%.

With `CC(C(=O)NC1CCCC1)n1c2ccccc2c2cnn(C)c(=O)c21` (configuration not stated), the caspase activation is -0.382%.

As for `COc1ccc(CCn2c(C)nc(=O)c(-c3ccccc3)c2C)cc1OC`, the caspase activation was 0.553%.

Turning to `O=C(Nc1cccc(-c2nc3ccccc3o2)c1)c1cccc(OCc2ccccc2)c1`, the caspase activation was 34% (active).

In the case of `COc1ccc(OC(=O)c2csc(Cc3c(Cl)cccc3Cl)n2)cc1`, the caspase activation is 1.94%.

For the compound `Cc1ccc(Nc2nc(C)cc(C)c2C(N)=O)cc1`, the caspase activation is 0.407%.

On to `Cc1ccccc1-n1c(-c2ccc(Br)cc2)n[nH]c1=S`, for which the caspase activation is -0.035%.

Turning to `CCN1C(=O)c2cccc3c(NC(=S)NC(=O)c4ccccc4)ccc1c23`, the caspase activation was 11.5% (active).

As for `FC(F)(F)c1ccnc(Oc2ccc(C3=NCCS3)cc2)c1`, the caspase activation is -5.95%.

Regarding `CC(=C\c1ccccc1)/C(C)=N/O`, the caspase activation is 0.142%.

`OC(c1nc2ccccc2[nH]1)C(O)C(O)C(O)c1nc2ccccc2[nH]1` (configuration not stated): the caspase activation was 0.0552%.

On to `Cc1ccccc1N(C)S(=O)(=O)c1ccc2[nH]cc(C(=O)NCCC(C)C)c(=O)c2c1`, for which the caspase activation was 0.114%.

Consider `Cc1ccc(NC(N)=O)cc1`, for which the caspase activation is -0.167%.

For `C=CCn1c(SC)nnc1-c1ccc(OC)c(OC)c1`, the caspase activation is 0.905%.

As for `Cc1cc(C)c(N=c2scc(C)n2Cc2ccccc2)c(C)c1`, the caspase activation is 0.564%.

In the case of `COc1ccc(NC(=O)N(C)C[C@H]2Oc3ccc(NS(=O)(=O)c4cccs4)cc3C(=O)N([C@@H](C)CO)C[C@H]2C)cc1`, the caspase activation was 0.747%.

As for `CC1CCC(NC(=O)Cn2ncn3c(cc4sccc43)c2=O)CC1` (configuration not stated), the caspase activation was -0.216%.

Turning to `CC[C@H]1CN2CCc3cc(OC)c(OC)cc3[C@@H]2C[C@@H]1C[C@H]1NCCc2cc(OC)c(OC)cc21`, the caspase activation was 18.2% (active).

Regarding `Cc1ccc(S(=O)(=O)Nc2ccc3c(c2)C(=O)N([C@@H](C)CO)C[C@@H](C)[C@@H](CN(C)Cc2ccncc2)O3)cc1`, the caspase activation was 0.309%.

With `CC1(C)CC(=O)C=C(Nc2ccccc2)C1`, the caspase activation is 0.527%.

On to `Cc1noc(C)c1S(=O)(=O)Nc1ccc2c(c1)C(=O)N([C@@H](C)CO)C[C@H](C)[C@H](CN(C)C(=O)Nc1ccc(C(F)(F)F)cc1)O2`, for which the caspase activation was -0.257%.

For the compound `N#CCNC(=O)CN1C(=O)c2ccccc2C1=O`, the caspase activation was 0.74%.

On to `Cc1ccc(SCC(=O)Nc2nncs2)cc1`, for which the caspase activation is -1.27%.

Regarding `Cc1nn(C(C)C(=O)NC2CCCCCC2)c(=O)c2cc3occc3n12` (configuration not stated), the caspase activation was 0.379%.

Take `CC(=O)N1N=C(c2ccccc2)OC1c1cccnc1` (configuration not stated): the caspase activation is -0.213%.

As for `C[C@H](CO)N1C[C@H](C)[C@H](CN(C)S(=O)(=O)c2cccs2)Oc2ccc(NS(=O)(=O)c3ccccc3)cc2C1=O`, the caspase activation is -0.0772%.

Regarding `CC(C)NC(=O)N(C)C[C@H]1Oc2ccc(N(C)C)cc2C(=O)N([C@@H](C)CO)C[C@H]1C`, the caspase activation was 0.193%.

Regarding `O=C(/C=C/c1ccccc1)NCCCCNCCCNC(=O)/C=C/c1ccccc1`, the caspase activation is -0.0105%.

For the compound `O=c1c2c3c(sc2[nH]c(=S)n1Cc1ccccc1)CCCCC3`, the caspase activation is -0.256%.

Regarding `Cc1ccc2c(c1)N(CCCC(=O)N1CCCCC1)C(=O)CO2`, the caspase activation was -0.335%.

As to `C[C@@H]1CN([C@H](C)CO)C(=O)c2cc(NS(=O)(=O)c3ccc(F)cc3)ccc2O[C@H]1CN(C)Cc1ccncc1`, the caspase activation is 0.648%.

On to `COc1ccc(CN(C)C[C@@H]2Oc3ccc(NC(=O)Nc4cccc5ccccc45)cc3C(=O)N([C@H](C)CO)C[C@H]2C)cc1`, for which the caspase activation was -0.083%.

For the compound `c1ccc(CSc2ccc(-c3ccncc3)nn2)cc1`, the caspase activation is 0.0365%.

With `O=C(CCn1c(=S)[nH]c2cc3c(cc2c1=O)OCO3)NC1CCCC1`, the caspase activation is -1.11%.

Consider `O=C(Sc1ccc(Oc2ccc(SC(=O)c3ccco3)cc2)cc1)c1ccco1`, for which the caspase activation was 1.99%.

As for `O=C(COc1cccc(NC(=O)c2ccccc2)c1)NCCOc1ccccc1`, the caspase activation was -0.0599%.

Consider `C/C=C1\CC(C)(CC)C(C#N)(C#N)C(N)=C1C#N` (configuration not stated), for which the caspase activation is -1.08%.

As to `CC(=O)N1[C@@H](c2ccc(C)cc2)SC(C)(C)[C@@H]1C(=O)O`, the caspase activation is -0.0443%.

On to `CC(=O)Nc1ccc(S(=O)(=O)CCO)cc1`, for which the caspase activation was 2.64%.
